# From PubChem BioAssay (NCATS)
# Results filed as inconclusive are left out. A call without a number means that no potency is given here. Calls of active or inactive are those of the source. The call rests on the fitted dose curve; in most records, active means well fitted curve in the direction sought with a large enough effect; inconclusive means small, poorly fitted or top-dose-only effect, or another doubt; inactive means no such curve, though single readings can be large; an effect the other way counts as inactive or inconclusive.
# Tests used:
# [1] = target: Methanococcus maripaludis chaperonin (MmCpn) (UniProt Q6LX38); experiment: High-Throughput Screening for Modulators of Cytosolic Chaperonin Activity: MmCpn Primary Screen (AID 488978); conditions: Purified MmCpn ATPase activity, ADP HTRF detection, 10 min; series mostly up to 76.9 µM
# Outline: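 HTRF readout (320 nm excitation, 590/665 nm emission) of ADP generated by 50 nM MmCpn hydrolysing 30 uM ATP during 10 min at 37C; compound preincubated 5 min RT.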
# [2] = target: D(1A) dopamine receptor (Homo sapiens) (UniProt P21728); experiment: HTS Assay for Allosteric Agonists of the Human D1 Dopamine Receptor: Primary Screen for Agonists (AID 488981); conditions: Inducible HEK293 T-REx D1 cells, calcium-flux fluorescence, 180 s kinetic; series mostly up to 41.8 µM
# Outline: (§1)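 Tetracycline-induced HEK293 Trex D1 cells with forced coupling to calcium, loaded with no-wash calcium dye; kinetic fluorescence read 180 s after compound addition for agonism, then a further 180 s after an EC20 dopamine challenge for potentiation.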
# [3] = target: D(1A) dopamine receptor (Homo sapiens) (UniProt P21728); experiment: HTS Assay for Allosteric Agonists of the Human D1 Dopamine Receptor: Primary Screen for Potentiators (AID 488982); conditions: HEK293 T-REx D1 inducible cells, calcium flux, kinetic fluorescence; series mostly up to 8.37 µM
# Outline: as §1
# [4] = target: D(1A) dopamine receptor (Homo sapiens) (UniProt P21728); experiment: HTS Assay for Allosteric Agonists of the Human D1 Dopamine Receptor: Primary Screen for Antagonists (AID 488983); conditions: D1 receptor cell assay, antagonist mode, qHTS titration; series mostly up to 41.8 µM;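 further: calcium flux response to an EC80 dopamine challenge measured with no-wash dye; nearly all actives have a fitted effect of over 65% in size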; further: potency means the concentration at half of the fitted maximal effect
# Outline: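 Cells are induced with tetracycline and incubated overnight at 30 C, then loaded with calcium dye for 30 to 90 minutes at room temperature. Compound addition is followed by a 180 s read, then an EC80 dopamine addition and another 180 s read.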
# [5] = Validation screen for small molecules that induce genotoxicity in human embryonic kidney (HEK293T) cells expressing luciferase-tagged ELG1 (AID 493106); conditions: luminescence; series mostly up to 46.1 µM
# Outline: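 Luminescence from an ELG1-luciferase fusion serves as the read-out, rising when genetic stress elevates ELG1 protein. HEK293T reporter cells (2,000 per well) received 23 nL compound, incubated 16 hr at 37 °C, then ONE-Glo for 30 min at room temperature.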
# [6] = target: ATPase family AAA domain-containing protein 5 (Homo sapiens) (UniProt Q96QE3); experiment: Validation screen for small molecules that inhibit ELG1-dependent DNA repair in human embryonic kidney (HEK293T) cells expressing luciferase-tagged ELG1 (AID 493107); conditions: HEK293T ELG1-luciferase level, luminescence, 5-fluorouridine co-treatment, 16 h; series mostly up to 46.1 µM; further: nearly all actives have a fitted effect of over 70% in size; further: potency means the concentration at half of the fitted maximal effect
# Outline: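 Luminescence from ONE-Glo, developed 30 min at room temperature, served as read-out of ELG1-luciferase levels. Beforehand, reporter HEK293T cells received 5-fluorouridine plus test compound for 16 hr at 37 °C.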
# [7] = target: Thyrotropin receptor (Homo sapiens) (UniProt P16473); experiment: qHTS Assay for Antagonists of the Thyroid Stimulating Hormone Receptor (AID 488980); conditions: TSHR-expressing cells, cAMP antagonist read-out; series mostly up to 57.5 µM
# Outline: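 Inhibition of TSH-stimulated cAMP accumulation was quantified by homogeneous time-resolved FRET in TSHR-transfected HEK293 cells. Agonist: TSH, 4 nM final (EC80).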
# Sequence of D(1A) dopamine receptor (Homo sapiens) (P21728 whole entry, looked up): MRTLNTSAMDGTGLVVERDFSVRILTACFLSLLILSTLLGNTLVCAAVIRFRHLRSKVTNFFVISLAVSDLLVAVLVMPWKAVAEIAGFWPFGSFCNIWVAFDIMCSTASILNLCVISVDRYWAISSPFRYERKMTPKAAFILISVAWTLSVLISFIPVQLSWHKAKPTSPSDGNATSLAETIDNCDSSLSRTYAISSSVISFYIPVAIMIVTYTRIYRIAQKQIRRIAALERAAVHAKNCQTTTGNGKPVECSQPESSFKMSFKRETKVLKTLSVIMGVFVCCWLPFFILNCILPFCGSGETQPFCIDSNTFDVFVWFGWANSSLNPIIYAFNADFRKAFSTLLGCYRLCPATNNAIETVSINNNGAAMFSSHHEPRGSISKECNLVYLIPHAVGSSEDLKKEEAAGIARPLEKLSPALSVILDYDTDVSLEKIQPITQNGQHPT
# Sequence of Methanococcus maripaludis chaperonin (MmCpn) (Q6LX38 1-543): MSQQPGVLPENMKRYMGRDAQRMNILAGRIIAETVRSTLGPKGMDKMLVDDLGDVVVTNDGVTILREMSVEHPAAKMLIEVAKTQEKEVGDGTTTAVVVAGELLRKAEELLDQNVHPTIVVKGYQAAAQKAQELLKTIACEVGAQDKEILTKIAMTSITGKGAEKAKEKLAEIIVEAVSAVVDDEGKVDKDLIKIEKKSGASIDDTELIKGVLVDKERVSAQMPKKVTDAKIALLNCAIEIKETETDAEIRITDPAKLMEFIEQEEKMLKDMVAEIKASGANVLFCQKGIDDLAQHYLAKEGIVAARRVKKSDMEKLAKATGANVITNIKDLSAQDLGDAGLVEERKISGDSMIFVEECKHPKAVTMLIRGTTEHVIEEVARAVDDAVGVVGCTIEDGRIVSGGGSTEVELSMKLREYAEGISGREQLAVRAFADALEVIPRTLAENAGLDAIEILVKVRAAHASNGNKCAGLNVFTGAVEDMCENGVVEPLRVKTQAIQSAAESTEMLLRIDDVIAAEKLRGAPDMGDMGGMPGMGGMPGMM
# Sequence of ATPase family AAA domain-containing protein 5 (Homo sapiens) (Q96QE3 whole entry, looked up, the tested form may be a part): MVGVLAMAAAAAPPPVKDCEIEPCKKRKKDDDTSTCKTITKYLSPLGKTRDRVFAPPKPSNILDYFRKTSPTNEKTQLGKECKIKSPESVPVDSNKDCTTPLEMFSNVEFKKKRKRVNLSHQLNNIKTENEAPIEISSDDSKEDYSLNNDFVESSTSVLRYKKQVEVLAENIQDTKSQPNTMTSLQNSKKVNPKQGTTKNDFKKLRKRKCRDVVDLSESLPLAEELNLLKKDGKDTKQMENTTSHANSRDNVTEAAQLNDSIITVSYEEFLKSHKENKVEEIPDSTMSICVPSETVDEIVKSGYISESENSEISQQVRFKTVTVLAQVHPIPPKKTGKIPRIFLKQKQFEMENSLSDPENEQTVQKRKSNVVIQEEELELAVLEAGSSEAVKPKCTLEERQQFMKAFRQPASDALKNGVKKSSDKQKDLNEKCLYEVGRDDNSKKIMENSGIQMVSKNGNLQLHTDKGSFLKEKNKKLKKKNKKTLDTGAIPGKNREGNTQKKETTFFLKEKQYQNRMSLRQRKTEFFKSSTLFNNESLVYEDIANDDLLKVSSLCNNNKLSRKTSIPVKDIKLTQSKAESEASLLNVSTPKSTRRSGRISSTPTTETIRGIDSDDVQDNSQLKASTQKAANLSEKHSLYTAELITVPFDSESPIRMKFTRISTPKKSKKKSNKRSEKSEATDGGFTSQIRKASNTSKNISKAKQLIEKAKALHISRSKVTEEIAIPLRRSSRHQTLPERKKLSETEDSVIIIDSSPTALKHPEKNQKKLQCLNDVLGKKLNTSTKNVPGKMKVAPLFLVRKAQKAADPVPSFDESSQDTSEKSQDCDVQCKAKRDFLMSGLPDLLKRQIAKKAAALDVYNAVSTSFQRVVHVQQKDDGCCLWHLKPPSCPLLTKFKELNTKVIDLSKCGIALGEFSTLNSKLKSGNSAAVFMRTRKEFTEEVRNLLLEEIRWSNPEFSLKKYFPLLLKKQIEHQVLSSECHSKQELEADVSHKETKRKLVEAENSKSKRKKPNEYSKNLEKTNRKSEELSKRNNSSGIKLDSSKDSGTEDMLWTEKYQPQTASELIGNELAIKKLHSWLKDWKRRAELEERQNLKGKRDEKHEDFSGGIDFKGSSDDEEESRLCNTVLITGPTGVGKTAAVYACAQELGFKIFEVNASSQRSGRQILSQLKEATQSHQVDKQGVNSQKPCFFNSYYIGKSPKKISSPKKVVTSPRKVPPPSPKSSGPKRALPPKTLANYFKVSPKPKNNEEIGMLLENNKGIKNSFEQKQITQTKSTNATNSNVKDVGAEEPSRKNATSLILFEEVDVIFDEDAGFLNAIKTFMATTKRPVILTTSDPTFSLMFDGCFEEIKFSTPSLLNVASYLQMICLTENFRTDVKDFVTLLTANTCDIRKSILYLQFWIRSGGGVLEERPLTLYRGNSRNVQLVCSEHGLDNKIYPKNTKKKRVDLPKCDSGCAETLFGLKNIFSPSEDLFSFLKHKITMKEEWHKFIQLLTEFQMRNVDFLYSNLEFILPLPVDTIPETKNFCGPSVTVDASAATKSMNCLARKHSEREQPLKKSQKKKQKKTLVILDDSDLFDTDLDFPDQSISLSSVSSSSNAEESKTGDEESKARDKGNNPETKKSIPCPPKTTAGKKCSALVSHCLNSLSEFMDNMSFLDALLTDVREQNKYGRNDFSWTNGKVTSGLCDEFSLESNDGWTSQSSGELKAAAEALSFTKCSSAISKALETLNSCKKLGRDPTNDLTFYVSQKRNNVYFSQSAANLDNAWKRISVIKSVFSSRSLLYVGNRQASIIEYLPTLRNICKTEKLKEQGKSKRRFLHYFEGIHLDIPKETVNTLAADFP
# Sequence of Thyrotropin receptor (Homo sapiens) (P16473 whole entry, looked up): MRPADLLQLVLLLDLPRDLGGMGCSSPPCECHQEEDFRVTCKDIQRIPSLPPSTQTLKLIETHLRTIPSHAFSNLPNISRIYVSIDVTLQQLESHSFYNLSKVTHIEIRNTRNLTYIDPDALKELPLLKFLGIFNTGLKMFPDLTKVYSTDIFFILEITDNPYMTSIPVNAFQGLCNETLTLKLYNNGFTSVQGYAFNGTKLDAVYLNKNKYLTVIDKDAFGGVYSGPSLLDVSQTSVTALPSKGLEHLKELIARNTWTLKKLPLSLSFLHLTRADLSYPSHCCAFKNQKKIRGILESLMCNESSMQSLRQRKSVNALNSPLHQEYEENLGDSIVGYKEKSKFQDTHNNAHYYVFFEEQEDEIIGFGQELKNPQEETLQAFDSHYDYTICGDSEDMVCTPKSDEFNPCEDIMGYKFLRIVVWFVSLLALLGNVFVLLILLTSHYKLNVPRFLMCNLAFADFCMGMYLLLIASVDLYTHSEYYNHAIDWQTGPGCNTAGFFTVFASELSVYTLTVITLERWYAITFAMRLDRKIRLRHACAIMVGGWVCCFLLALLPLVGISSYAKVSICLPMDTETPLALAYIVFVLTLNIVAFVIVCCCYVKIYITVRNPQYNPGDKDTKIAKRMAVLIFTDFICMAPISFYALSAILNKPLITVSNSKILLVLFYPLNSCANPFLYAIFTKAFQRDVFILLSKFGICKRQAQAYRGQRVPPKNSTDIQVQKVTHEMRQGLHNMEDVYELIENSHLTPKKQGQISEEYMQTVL
Compound,outcome [1],Potency [2],Potency [3],Potency [4],Potency [5],Potency [6],outcome [7]
CN1CCc2cc(O)cc3c2[C@H]1Cc1ccc(O)c(O)c1-3,inactive,inactive,inactive,3.16 µM (active),inactive,20.6 µM (active),–
C[Se]C[C@H](N)C(=O)O,inactive,inactive,inactive,inactive,inactive,–,–
C[C@H](N)CN1CCc2ccc(Br)cc21,inactive,–,–,inactive,inactive,inactive,inactive
N=C(N)c1ccc(CS(=O)(=O)F)cc1,inactive,inactive,inactive,inactive,inactive,–,–
N[C@@]1(C(=O)O)CC[C@@H](C(=O)O)C1,inactive,inactive,inactive,inactive,inactive,inactive,–
Cc1cc([C@@H]2CCCN2C)on1,inactive,inactive,inactive,inactive,inactive,inactive,–
COc1ccc2c(c1O)-c1cccc3c1[C@@H](C2)N(C)CC3,inactive,inactive,–,10 µM (active),inactive,–,–
N#CCCN,inactive,inactive,inactive,inactive,inactive,–,–
CCCN1CCC[C@@H](c2cccc(O)c2)C1,inactive,inactive,inactive,11.2 µM (active),inactive,–,–
COc1ccc2c(c1)c(CCN1CCOCC1)c(C)n2C(=O)c1cccc(Cl)c1Cl,inactive,inactive,–,inactive,inactive,–,–
O=c1c2ccccc2[se]n1-c1ccccc1,inactive,–,inactive,inactive,inactive,–,inactive
CCCN(CCC)CCc1c[nH]c2ccc(C(N)=O)cc12,inactive,inactive,–,inactive,inactive,–,–
CC(C)(O)[C@@H]1C2OC(=O)[C@@H]1[C@]1(O)C[C@H]3O[C@]34C(=O)O[C@H]2[C@]14C (tested in a mixture with another compound),inactive,inactive,inactive,inactive,inactive,–,–
